Compounds with a hit are over-represented: about 14% of the library has one in this group of screens.
HCV inhibitor: inhibitors of hepatitis C virus infection; 340,000 compounds, 3.4% hits; Huh7.5.1 HCVcc-Cre infection, luciferase reporter, 44 h; Potency, µM (doses to about 41.8 µM), without a hit: at the top dose activity change, negative = inhibition, most hits filed as inhibitors; also: potency is read from the fitted curve at half-maximal effect
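1,000 cells/well; 4 h culture; + compound; + HCVcc-Cre (~0.5 moi); 44 h; luciferase substrate, RT 15 min; read 15 sec.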
Marburg entry inh: Marburg virus entry inhibition. Marburg virus pseudotyped entry inhibition, cell reporter. Potency, µM (titrated, usually from 37.8 µM), without a hit: at the highest dose activity change, negative = inhibition, hits mostly inhibitors. 300,000 compounds, 1.8% hits. AID 540276; calls by dose curve; tested in HEK293 cells; also: potency is read from the fitted curve at half-maximal effect
Pf growth 96h: P. falciparum growth inhibition at 96 hours; 320,000 compounds, 6.9% hits; Potency, µM (doses to about 28.7 µM), for inactives: at the highest dose activity change, negative = inhibition, actives largely listed as inhibitors; P. falciparum luciferase reporter growth, 96 h; AID 504834; also: potency is read from the fitted curve at half-maximal effect
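P. falciparum expressing integrated firefly luciferase grown in erythrocytes (2% hematocrit, 0.05% parasitemia final) with compounds for 96 hours at 37 C, 5% CO2. Growth inhibition read as loss of luminescence after adding luciferase detection reagent.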
Lassa entry inh: Lassa virus entry inhibition; 300,000 compounds, 1.2% hits; Potency, µM (doses to about 37.9 µM), without a hit: top-dose activity change, negative = inhibition, actives largely listed as inhibitors; Lassa virus pseudotype entry inhibition, cell reporter; calls by dose curve; tested in HEK293 cells; also: potency is read from the fitted curve at half-maximal effect; nearly all actives have a fitted effect of over 50% in size
Pf growth 48h: inhibits P. falciparum growth in the first generation, 48 h; P. falciparum luciferase growth in erythrocytes, 48 h; 310,000 compounds, 5.9% hits; Potency, µM (highest dose often 28.7 µM), inactives show at the top dose activity change, negative = inhibition, most hits filed as inhibitors; also: potency is read from the fitted curve at half-maximal effect
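Luciferase-expressing parasites in RBCs, 2% Hct / 0.1% parasitemia final; RPMI 1640 + 0.5% Albumax; 37 C, 5% CO2, one generation; luminescence read-out, lower signal = inhibition.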
HCMV antiviral: inhibitors of human cytomegalovirus; AID 1259415; activity change, negative = inhibition, % at 57.5 µM; HFF cells, HCMV-luciferase reporter, 72 h; stronger effect = lower value; 410,000 compounds, 4.5% hits; in the data active = activity change below about -60%; inconclusive = no clear call, values can overlap the other calls; inactive = above about -39%
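After 16 h attachment at 37C, HFF cells received test compound and HCMV-luciferase (1 PFU/cell); reporter luminescence read 72 h later, data normalized against buffer-only and known inhibitor Salinomycin.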
The depositor's hits bear a star; ? = inconclusive; nt = not tested or not shown; [ ] = another dose, or the depositor's remark. Unless noted, calls follow the shape of the dose curve; as a rule, active = well fitted inhibition curve with a large enough effect; inconclusive = small, poorly fitted or top-dose-only effect, or another doubt; inactive = no such curve, though single readings can be large or run the other way. % is scaled to controls: 0 for no effect and ±100 for the full control effect.

SMILES	HCV inhibitor	Marburg entry inh	Pf growth 96h	Lassa entry inh	Pf growth 48h	HCMV antiviral
COc1ccc(Cl)cc1NC(=O)COC(=O)Cc1cc(OC)c(OC)c(OC)c1	?	-15%[46.1 µM]	nt	-19%[46.1 µM]	nt	10
CC(C)(C)c1ccc(CN2N=Nc3ccccc3S2(=O)=O)cc1	?	?	?	11µM*	?	?
Cc1cc(OCC(=O)N(Cc2ccc(N(C)C)cc2)CC2CCCO2)ccc1Cl (stereo unspecified)	nt	5%[46.1 µM]	nt	?	nt	-20
COc1ccc(N2CC(O)(c3ccc(C)cc3)[N+]3=C2CCCC3)cc1 (stereo unspecified)	-14%	7%[46.1 µM]	?	2%	-7%	22
CC(C)CN1C(=O)CSCC1(C)C(=O)NCc1ccccc1 (stereo unspecified)	nt	nt	nt	nt	nt	-15
CC(CCC(=O)OC[C@H]1O[C@H](C#Cc2ccccc2)C=C[C@H]1Oc1ccc(C)cc1)=NOC[C@@H](O)COCc1ccco1	nt	-10%[14.2 µM]	nt	nt	nt	nt
CCCCNC(=O)C(CC)(ONc1ccccc1C(F)(F)F)c1ccccc1 (stereo unspecified)	-10%	nt	?	nt	13µM*	73
CN(CCc1ccccc1)C(c1cc2ccccc2o1)c1nnnn1C(C)(C)C (stereo unspecified)	nt	nt	nt	nt	nt	-9
Cc1ccc(Cn2c(=N)n(CC(=O)c3ccccc3)c3ccccc32)cc1	10µM*	nt	39%	nt	?	-83*
CCc1ccc2c(c1)NC(=O)C2(C)Cc1ccccc1Cl (stereo unspecified)	nt	nt	nt	nt	nt	-9
CN1C(=S)NC(C)(C)CC1(C)c1ccc(O)cc1O (stereo unspecified)	22%	5%	-4%	15%	-2%	7
COc1cccc(NC(=O)c2cc(-c3ccncc3)nc3c(C)cc(C)cc23)c1	10µM*	?	?	?	?	-31
C=C[C@@H]1c2cccc(C)c2N(S(=O)(=O)c2ccc(C)cc2)[C@H](c2ccc(OC(C)=O)cc2)C1(C#N)C#N	?	nt	nt	nt	nt	-79*
Cc1ccc(C)n1C1C(=O)N(Cc2ccc(C(C)C)cc2)c2ccc(Cl)cc21 (stereo unspecified)	nt	nt	nt	nt	nt	-17
CCc1ccccc1NC(=O)C1CCCN(c2nn3c(=O)cc(C)nc3s2)C1 (stereo unspecified)	-2%	nt	10µM*	nt	?	17
CC(=O)N1CCc2c(sc(NC(=O)C3CC3)c2-c2nc3ccccc3s2)C1	13µM*	0%	0%	nt	?	12
C=CCNC(=O)C(=O)Nc1ccc2c(c1)N(S(=O)(=O)c1cccs1)CCC2	?	?	?	8.9µM*	?	-9
COc1ccc(C2C(C#N)=C3NC(=O)c4c(sc5c4CCCCC5)N3C3=C2C(=O)CC(C)(C)C3)cc1 (stereo unspecified)	?	?	?	23µM*	?	-4
NC(=O)c1ccc[n+](CC(=O)c2ccc(NC(=O)c3ccccc3)cc2)c1	23%	?	26%	?	?	0
O=S1(=O)CCSC[C@@H](CN2CCOCC2)N1	nt	nt	nt	nt	nt	-7
CCOP(=O)(c1ccccc1)c1nc(-c2ccccc2Cl)oc1N1CCCCC1 (stereo unspecified)	?	?	?	?	6.6µM*	15
OC(COc1ccc(Cl)cc1Cl)CN1CCc2ccccc2C1 (stereo unspecified)	-12%	nt	?	nt	-4%	-26
CC(C)NC(=O)CN1C(=O)c2cccnc2Sc2ccccc21	nt	nt	nt	20%[46.1 µM]	nt	11
CC(C(=O)NC1CCCCCC1)c1ccc([N+](=O)[O-])cc1 (stereo unspecified)	-4%	?	8.3µM*	-3%	-17%	?
CC(Cc1ccccc1)NC(=O)c1ccc([N+](=O)[O-])cc1 (stereo unspecified)	1%	?	?	-18%	232%	86
COc1ccc(OC)c(NC(=O)N2CC(C)Oc3ccc(C)cc32)c1 (stereo unspecified)	nt	nt	nt	-28%[46.1 µM]	nt	4
N/C(=N\OC(=O)c1cccc(Br)c1)c1ccc(Br)cc1	13%	4%	1.9µM*	27%	48%	85
